Shown are actives, neighbours in structure and some others; about 27% of the full set was active somewhere.
CYP2C9 activ – activators of human CYP2C9. activation factor at 5 µM. P11712. AID 1024. recombinant CYP2C9, luciferin-H conversion, luminescence; stronger effect = higher value; factor 1 = untreated enzyme, 0 = blocked. hit rate 1.4% among 96,000;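 active = activation factor of 2 or more for CYP2C9 at a 5 µM dose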;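 also: 0 = sulfaphenazole-blocked wells and 1 = vehicle-only wells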
CYP2C9 inhib – inhibitors of human CYP2C9 | P11712 | CYP2C9 Supersomes, luciferin-H conversion, luminescence | inhibition, % at 5 µM | hit rate 20% among 96,000;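 active = blocking of liver enzyme CYP2C9 beyond about 50% at 5 µM, limit read from the data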
CYP2C19 inhib – inhibitors of human CYP2C19; CYP2C19 Supersomes, luciferin-H EGE luminescence, 30 min; hit rate 21% among 96,000; inhibition, % at 5 µM; AID 778;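 active = CYP2C19 inhibition above a set limit at 5 µM in the primary screen, cut at about 50% in these data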;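 also: plate controls were negative control wells for no effect and 2.5 mM tranylcypromine positive control for full effect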
CYP2C19 act – cytochrome P450 2C19 (human) activation; P33261; recombinant CYP2C19, luciferin-H EGE luminescence; stronger effect = higher value; 0 = fully inhibited enzyme, 1 = untreated enzyme; activation factor at 5 µM; 96,000 tested, under 10 active; AID 1025;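 active = activation factor of at least 2 at 5 µM in the primary screen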;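 also: 0 = wells with 2.5 mM tranylcypromine and 1 = vehicle-only wells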
Cav32 inh – inhibitors of human Cav3.2 T-type calcium channel. O95180. Cav3.2-expressing cells, Fluo-4 calcium fluorescence FDSS; stronger effect = lower value. B-score at 10 µM. hit rate 4% among 100,000. AID 449739;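 active = single-dose well whose peak fluorescence ratio is a statistical outlier from its plate by either plate-standardised score or position-corrected B-score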
* = called active by the depositor; x = no result given.

SMILES	CYP2C9 activ	CYP2C9 inhib	CYP2C19 inhib	CYP2C19 act	Cav32 inh
CC(C)(C)c1cc(C(=O)Nc2ccccc2)ccn1	x	x	x	x	-0.0541
Cc1cccc(Nc2nc(N)nc(CN3CCN(c4ccccc4)CC3)n2)c1	0.3	66.7*	52.7*	0.5	-3.67*
CC(C)=CCSc1nnc(CCNC(=O)OC(C)(C)C)o1	0.6	36.3	66.1*	0.3	0.51
O=C(c1ccco1)N1CCN(Cc2nc3ccccc3c(=O)n2-c2ccc(F)cc2)CC1	0.3	70.5*	36.4	0.6	-0.052
Nc1nc(CN2CCN(c3ccccc3F)CC2)nc(Nc2ccc3c(c2)OCCO3)n1	0.8	21.2	21.8	0.8	0.132
c1ccc(-c2nc(-c3ccccn3)no2)cc1	x	x	x	x	0.58
O=C(c1oc(=O)c2ccccc2c1-c1ccccc1)N1CCN(C2CCCCC2)CC1	0.3	69.5*	99.0*	0	-0.765
CCn1c(SCC(=O)NC(C)(C)C)nnc1-c1ccccn1	0.8	23.3	73.2*	0.3	-0.383
COCCN1CN(S(=O)(=O)c2ccc(Cl)cc2)c2nc3ccccc3nc21	0.5	51.1*	94.0*	0.1	-0.272
Cc1nc2c(C(=O)NCc3ccccc3)c[nH]n2c(=O)c1Cl	0.5	53.1*	-9.9	1.1	-0.0308
N#Cc1nc(COc2cccc(Cl)c2)oc1NCc1ccco1	0.2	84.7*	50.4*	0.5	-1.86
Cn1c(SCc2ccc3c(c2)OCO3)nnc1-c1ccccc1	0.5	49.9	97.7*	0	0.424
O=C(Cc1cccs1)N(Cc1cccs1)C1(C(=O)NC2CCCC2)CCCCC1	0.9	9.4	15.7	0.8	-8.37*
N#Cc1c(-c2ccccc2)ccn(Cc2ccc(Cl)cc2)c1=O	0.5	54.5*	36.0	0.6	-0.655
COCCn1c(Cc2ccccc2)nnc1SCC(=O)N(C)C	1.1	-6.6	-11.1	1.1	-0.429
CC1(OC(=O)CCc2ccccc2)C(=O)C=C2C=C(c3ccsc3)OC=C2C1=O (stereo unspecified)	x	x	x	x	0.0123
CC(C(=O)c1ccccc1)n1c(N2CCOCC2)nc2c1c(=O)n(C)c(=O)n2C (stereo unspecified)	1	-3.0	-8.1	1.1	0.395
CCc1n[nH]c2c1/C(=N\O)CC(c1ccccc1)C2 (stereo unspecified)	0	97.5*	95.7*	0	-0.00754
O=S(=O)(/C=C/c1ccccc1)Nc1ccc2c(c1)OCO2	0.1	87.2*	99.8*	0	-7.42*
Cc1ccc(S(=O)(=O)n2[nH]c(=O)cc2N)cc1	x	x	x	x	1.49
COc1ccc(C(c2nnnn2C2CCCC2)N2CCc3ccccc3C2)cc1OC (stereo unspecified)	0.7	29.4	47.1	0.5	-3.97*
C/C=C(\CS(=O)(=O)c1ccccc1)S(=O)(=O)c1ccccc1	0.7	29.8	87.2*	0.1	1.37
COc1ccc(CNS(=O)(=O)c2ccc(OC)cc2)cc1	1.3	-28.1	76.4*	0.2	0.481
Cc1nn2c(=O)cc(COC(=O)c3ccc(S(=O)(=O)N4CCCCC4)cc3)nc2s1	0.6	38.4	8.6	0.9	x
O=C(CCCn1c(=O)c2ccccc2n(CC(=O)NCc2ccco2)c1=O)NCc1ccco1	0.6	40.9	3.2	1	0.0665
SMILES	CYP2C9 activ	CYP2C9 inhib	CYP2C19 inhib	CYP2C19 act	Cav32 inh
CC(C)CNC(=S)NC1CCCC1	0.8	20.1	35.3	0.6	0.412
CC(C(=O)OCc1nnc(-c2ccccc2)o1)N1C(=O)c2ccccc2C1=O (stereo unspecified)	0.4	55.9*	21.8	0.8	1.04
Cc1c(C(=O)Oc2cccc3ccccc23)cnn1-c1ccccc1	0.6	40.1	67.2*	0.3	-1.03
O=C1NC(c2ccc3c(c2)OCO3)Oc2ccccc21 (stereo unspecified)	0.2	79.1*	95.9*	0	0.746
Cc1cc(C)c2c(CC(=O)N(CCC#N)Cc3cccnc3)coc2c1	1.3	-25.3	51.0*	0.5	x
CCCC(=O)Nc1cccc(C(=O)Nc2nccs2)c1	0.4	55.1*	19.9	0.8	0.359
COc1ccc(N(CC(=O)N2CC=C(c3ccccc3)CC2)S(=O)(=O)c2c(C)noc2C)cc1	0.9	13.3	-0.7	1	-1.02
Cc1nn(C)cc1C=NCCOCc1ccccc1	1.1	-8.0	-5.6	1.1	0.327
O=C(CN1CCc2ccccc21)NC(=O)NCc1ccco1	0.9	11.1	24.0	0.8	-0.676
c1ccc(N2CCN(c3ncnc4sc5c(c34)CCC5)CC2)cc1	0.3	72.0*	75.2*	0.2	-0.374
CCOC(=O)c1c(NC(=O)c2noc3c2CCCC3)sc(C)c1C	0.9	7.3	-1.7	1	-0.754
